One may read the AC50 as the midpoint of the concentration-response curve, whichever way the signal moves.

Molecules are shown by their SMILES. Where “and” joins values, the source holds several entries; their conditions need not be identical. Equal values may be shown once. The campaign covered roughly 16,000 compounds. About 5,700 (36%) were called active. Another 24% or so got no clear call; they are omitted. The call rests on the fitted dose curve; in most records, active means well fitted curve in the direction sought with a large enough effect; inconclusive means small, poorly fitted or top-dose-only effect, or effect the other way; inactive means no such curve, though single readings can be large or run the other way. This is one part of the list.
On the % scale 0 is the no-effect control and ±100 the full control effect.

This experiment deals with Cytochrome P450 1A2 (Homo sapiens) (UniProt P05177). Nature of the experiment: Cytochrome panel assay with activity outcomes. As to conditions: recombinant CYP, pro-luciferin dealkylation, luminescence, p450-cyp1a2; series mostly up to 57.1 µM.
Cytochrome P450 1A2 (Homo sapiens), sequence (P05177 whole entry, looked up): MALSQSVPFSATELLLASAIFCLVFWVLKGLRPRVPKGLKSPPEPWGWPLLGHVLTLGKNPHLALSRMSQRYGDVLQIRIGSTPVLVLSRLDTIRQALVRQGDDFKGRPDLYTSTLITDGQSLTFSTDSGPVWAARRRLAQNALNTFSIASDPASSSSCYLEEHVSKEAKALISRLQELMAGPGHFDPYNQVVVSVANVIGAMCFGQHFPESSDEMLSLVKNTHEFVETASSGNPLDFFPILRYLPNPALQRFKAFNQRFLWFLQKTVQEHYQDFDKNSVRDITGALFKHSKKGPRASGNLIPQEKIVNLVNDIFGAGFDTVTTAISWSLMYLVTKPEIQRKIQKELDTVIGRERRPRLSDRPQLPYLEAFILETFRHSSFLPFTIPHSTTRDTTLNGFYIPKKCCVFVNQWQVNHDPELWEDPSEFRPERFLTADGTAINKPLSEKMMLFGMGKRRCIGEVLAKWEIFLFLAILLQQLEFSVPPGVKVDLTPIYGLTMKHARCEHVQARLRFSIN
With `O=P(O)(CCP(=O)(O)c1ccccc1)c1ccccc1`, the activity, negative = inhibition is -14.2% [at 11.4 µM] (inactive). Take `CN(C/C=C\c1ccccc1)Cc1cccc2ccccc12`: the concentration at half-maximal activity (AC50) was 2 µM (active). In the case of `NC(N)=NC(N)=Nc1cccc(Cl)c1`, the AC50 result is “inactive”. On to `NS(=O)(=O)c1cc(C(=O)O)cc(N2CCCC2)c1Oc1ccccc1`, for which the AC50 entry was “inactive”. Same read-out and setting: the same measure for `CN(C)CCCN1c2ccccc2Sc2ccc(C(F)(F)F)cc21`: 1.58 µM (active) and 794 nM (active); for `CN(C)C(=O)c1ccc(-c2cncnc2NCCc2cnc[nH]2)cc1`: 12.6 µM (active); for `O=C(NC1CCCC1)c1cccnc1N1CCCCCC1`: 15.8 µM (active).

With `COc1ccc(NC(=O)N2CCCC3(CCN(S(C)(=O)=O)CC3)C2)cc1`, the AC50 result was “inactive”. Still for that read-out and setting: the same measure for `C#CCCCCCCCCCCCCCCCC(=O)O`: 6.31 µM (active); for `C=CCNC(=O)c1onc(CSc2ccc(F)cc2)c1C(=O)O`: “inactive”; for `O=C(NC(=S)Nc1ccc(C(=O)N2CCOCC2)cc1)c1ccc([N+](=O)[O-])cc1`: “inactive”. In the case of `Cc1nc2cnc(Oc3ccccc3)nc2n(C)c1=O`, the AC50 was 12.6 µM (active). Still for that read-out and setting: in the case of `Cc1nc2nc(C)c(CCC(=O)NCCCN3CCN(c4cccc(Cl)c4)CC3)c(C)n2n1` it was “inactive”.

For the molecule `Cc1sc2nc(SCC(=O)C(C)(C)C)n(Cc3ccco3)c(=O)c2c1C`, the concentration at half-maximal activity (AC50) is 0.891 µM (active).

As for `CN(C)/C=N/c1ncc(C(=O)c2ccc3ccccc3c2)s1`, the concentration at half-maximal activity (AC50) is 2.51 µM (active). For the molecule `CCOc1ccc(C(C)=O)cc1N1C(=O)C2C(C1=O)C1C=CC2C12CC2` (stereo not given), the AC50 result was “inactive”. Same read-out and setting: the same measure for `Cc1noc(C)c1C(=O)N1CCC2(CC1)CN(c1ccccc1)C2`: “inactive”; for `CCN1CCN(c2nc3ccccc3nc2C(C#N)C(=O)OC2CCCCC2)CC1` (stereo not given): “inactive”; for `O=C(Oc1ccccc1)N1CCC[C@@]2(CCN(c3ncccn3)C2)C1`: 12.6 µM (active). Still for that read-out and setting: in the case of `Cc1ccc(NC(=O)NNC(=O)Cn2nc(-c3ccccc3)c(-c3ccccc3)c(C#N)c2=O)cc1` it was “inactive”.

Regarding `O=C(COC(=O)COc1ccccc1)Nc1ccc(OC(F)(F)F)cc1`, the concentration at half-maximal activity (AC50) is 20 µM (active).

For the molecule `Cc1ccc(Nc2nc(-c3c(C)nc4ncccn34)cs2)cc1`, the AC50 is 3.16 µM (active). For `COc1ccc([C@@H]2Sc3ccccc3N(CCN(C)C)C(=O)[C@@H]2OC(C)=O)cc1`, the AC50 entry is “inactive”.

Consider `COc1ccc(/C=C/C(=O)Nc2nc(C)cc(C)n2)cc1OC`, for which the half-maximal activity concentration (AC50) is 5.01 µM (active). In the case of `C[C@@H]1CN(CCCn2c3ccccc3c3ccccc32)C[C@H](C)N1`, the half-maximal activity concentration (AC50) was 0.794 µM (active). With `COc1ccc(C(=O)Oc2cc(/C=N/NS(=O)(=O)c3ccc(C)cc3)ccc2OC)cc1`, the AC50 result is “inactive”. For `Cc1ccccc1N1CCN(C(=O)c2ccccc2NC(=O)/C=C\C(=O)O)CC1`, the AC50 entry was “inactive”.

For the molecule `Cc1ccnc(NS(=O)(=O)c2ccc(N=[N+]=[N-])cc2)n1`, the activity, negative = inhibition is -6.01% [at 11.4 µM] (inactive).

Turning to `CCCNC(=O)OC[C@@H]1O[C@H](CCO/N=C(\C)CCN2CCc3nc(CC)c(CC)cc3C2)C=C[C@@H]1Oc1ccc(OC)cc1`, the activity, negative = inhibition is -0.5% [at 11.4 µM] (inactive). Take `CCC(=O)N(C)/C=C1\Sc2ccccc2C1=O`: the concentration at half-maximal activity (AC50) is 3.16 µM (active). The same measure, in the same setting: in the case of `CC(=O)N=c1sc(S(N)(=O)=O)nn1C` it was “inactive”; in that of `COc1ccc(CCNC[C@H](O)c2ccc(O)cc2)cc1OC`, “inactive”; in that of `Cc1ccc2nc(Cc3ccc(N)cc3)[nH]c2c1`, 3.98 µM (active). Still for that read-out and setting: the same measure for `O=C(c1ccncc1)N1CCC2(CCN(Cc3ccncc3)CC2)CC1`: “inactive”; for `O=c1c(-c2ccccc2)nc2cnc(N3CCOCC3)nc2n1-c1ccccc1`: 12.6 µM (active). For the molecule `CO[C@@H]1COC(=O)[C@H]2CCCN2C(=O)[C@@H](C)COC(=O)CCC[C@H]1C`, the activity, negative = inhibition is 6.36% [at 11.4 µM] (inactive). Turning to `N#Cc1c(-c2ccccc2)cc(-c2ccccc2)nc1SCc1nnc(-c2ccccc2)o1`, the AC50 result is “inactive”. Regarding `Cn1c(CNS(=O)(=O)c2ccc(F)cc2)n[nH]c1=S`, the AC50 entry was “inactive”.

Regarding `CCOC(=O)C1=C(C)NC2(O)c3ccccc3C(=O)C12O` (stereo not given), the AC50 was 20 µM (active). The same measure, in the same setting: the same measure for `CCNc1ncc2nc(C)c(=O)n(CCC#N)c2n1`: 12.6 µM (active); for `O=c1c(-c2ccc(Cl)cc2)nc2cnc(N3CCNCC3)nc2n1Cc1cccs1`: 12.6 µM (active); for `Cc1cc(C)n(-c2ccc(C(=O)Nc3cc(C(F)(F)F)ccc3N3CCOCC3)cc2)n1`: “inactive”.

In the case of `C[C@@H]1CCCN(CP(=O)(c2ccccc2)c2ccccc2)C1`, the activity, negative = inhibition was -3.49% [at 11.4 µM] (inactive).

For the molecule `Cc1ccc(C)c(NC(=O)c2ncn[nH]2)c1`, the concentration at half-maximal activity (AC50) is 15.8 µM (active). Consider `COc1ccc(NC(=O)c2cc(C(C)C)on2)cc1OC`, for which the half-maximal activity concentration (AC50) was 15.8 µM (active). In the case of `Nc1nc(SCc2ccc([N+](=O)[O-])cc2)c2ncn([C@@H]3O[C@@H](CO)[C@@H](O)[C@H]3O)c2n1`, the AC50 result is “inactive”. Same read-out and setting: the same measure for `NC(=O)c1ccc(C2SCC(=O)N2Cc2ccccc2)cc1` (stereo not given): “inactive”. Consider `Oc1c(CN2CCOCC2)cc(-c2ccccc2)cc1CN1CCOCC1`, for which the AC50 result was “inactive”. With `Clc1ccccc1C(Nc1cnccn1)Nc1cnccn1`, the activity, negative = inhibition was -18% [at 2.29 µM] (inactive).

For `COc1ccccc1CNc1ccnc(-c2ccccc2C(F)(F)F)n1`, the half-maximal activity concentration (AC50) is 10 µM (active).

Regarding `Cc1cc(N2CCOCC2)nc(SCc2ccc(Cl)cc2Cl)n1`, the half-maximal activity concentration (AC50) was 2.51 µM (active). Turning to `CNc1nc(-c2cccnc2)nc2ccccc12`, the concentration at half-maximal activity (AC50) was 0.1 µM (active).

As to `CC1CCC(O)([C@](C)(C(=O)O)c2ccccc2)CC1` (stereo not given in full), the activity, negative = inhibition was -4.6% [at 11.4 µM] (inactive).

As to `COc1ccccc1CCn1c(=O)c(-c2ccc(F)cc2)nc2cncnc21`, the AC50 was 1 µM (active). As to `C=CCC(C(=O)OC)(C(=O)OC)c1ccc([N+](=O)[O-])cn1`, the AC50 result is “inactive”. The same measure, in the same setting: in the case of `Cc1cnc(CNc2ccnc(-c3ccccc3Cl)n2)cn1` it was 12.6 µM (active); in that of `NCCCS(=O)(=O)O`, “inactive”. The same measure, in the same setting: the same measure for `CCOc1ccc(Cl)cc1CNCCNCCO`: 15.8 µM (active); for `O=C(NCCCN1CCOCC1)c1cc2c(s1)CSC2`: “inactive”; for `Cc1ccc(N(Cc2ccc([N+](=O)[O-])cc2)C(=O)c2ccco2)cc1`: 12.6 µM (active).

These data come from PubChem BioAssay AID1851 (National Center for Advancing Translational Sciences (NCATS), 2009).
